Reference: publication PMC4336329 (PLoS ONE, 2015)
Among all 310,000 compounds or so, about 14,000 (4.5%) showed an effect of 50% or more. Effects have a minus sign here. This is one part of a sample in which strong results are shown more often than they occur.

Molecular target: human ether-à-go-go-related gene (hERG) potassium channel (human, UniProt Q12809)
Assay: primary screen, population patch clamp on CHO cells stably expressing hERG; higher = less effect of the substance
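Note: peak tail current of the secondary pulse compared with the same well before compound.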

human ether-à-go-go-related gene (hERG) potassium channel, sequence (Q12809 whole entry, looked up): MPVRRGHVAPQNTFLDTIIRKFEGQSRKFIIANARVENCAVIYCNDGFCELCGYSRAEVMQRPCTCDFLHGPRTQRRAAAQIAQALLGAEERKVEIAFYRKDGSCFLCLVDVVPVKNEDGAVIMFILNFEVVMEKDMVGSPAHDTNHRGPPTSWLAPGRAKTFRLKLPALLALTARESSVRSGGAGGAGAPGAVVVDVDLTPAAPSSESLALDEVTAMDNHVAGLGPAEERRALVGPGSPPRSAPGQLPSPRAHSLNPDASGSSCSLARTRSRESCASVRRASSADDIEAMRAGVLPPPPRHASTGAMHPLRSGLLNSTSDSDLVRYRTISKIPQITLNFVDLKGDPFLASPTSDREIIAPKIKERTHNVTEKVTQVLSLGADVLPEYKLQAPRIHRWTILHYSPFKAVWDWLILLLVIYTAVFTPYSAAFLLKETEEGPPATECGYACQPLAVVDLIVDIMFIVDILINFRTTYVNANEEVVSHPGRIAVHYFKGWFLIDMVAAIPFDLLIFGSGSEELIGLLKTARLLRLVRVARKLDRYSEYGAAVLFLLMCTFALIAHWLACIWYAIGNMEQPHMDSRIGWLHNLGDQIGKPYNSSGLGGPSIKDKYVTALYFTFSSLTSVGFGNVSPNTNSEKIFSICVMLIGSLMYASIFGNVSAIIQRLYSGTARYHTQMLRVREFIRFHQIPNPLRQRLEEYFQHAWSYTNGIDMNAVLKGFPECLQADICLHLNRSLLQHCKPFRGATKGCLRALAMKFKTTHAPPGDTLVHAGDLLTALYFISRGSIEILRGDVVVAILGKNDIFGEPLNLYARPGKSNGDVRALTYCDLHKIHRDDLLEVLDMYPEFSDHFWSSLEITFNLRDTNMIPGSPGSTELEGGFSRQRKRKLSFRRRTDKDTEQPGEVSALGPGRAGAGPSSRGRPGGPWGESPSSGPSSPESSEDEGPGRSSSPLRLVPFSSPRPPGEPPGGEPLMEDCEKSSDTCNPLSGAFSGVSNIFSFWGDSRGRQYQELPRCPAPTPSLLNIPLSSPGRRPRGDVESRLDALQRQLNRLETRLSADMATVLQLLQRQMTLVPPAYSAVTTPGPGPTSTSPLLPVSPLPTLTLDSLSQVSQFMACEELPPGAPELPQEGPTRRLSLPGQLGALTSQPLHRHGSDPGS

Compound | hERG current change (%, negative = inhibition) at 10uM [%]
Cc1cc2c(C)nc(N/N=C/c3ccc([N+](=O)[O-])cc3)nc2o1 | -16.2
CC(C)N1CCC(N2CCN(Cc3cccc4nonc34)CC2CCO)CC1 (stereo not shown) | 3.08
CC(NC(=O)c1ccc(S(=O)(=O)N(C)C)cc1)c1ccccc1 (stereo not shown) | 0.971
Cc1ccc(OCCCCN2CCC(C)CC2)c(Br)c1.O=C(O)C(=O)O | -63.1
COc1ccc(N2CCN(C(CNS(=O)(=O)c3cccs3)c3cccnc3)CC2)cc1 (stereo not shown) | -72.5
COc1cccc(NC(=O)CN(C)C(=O)c2cc(S(=O)(=O)N3CCCCCC3)ccc2OC)c1 | -50.9
COc1ccccc1C(CC(=O)Nc1ccc(C)c(C)c1)c1ccc(OC(C)C)cc1 (stereo not shown) | 10.2
COc1ccc(-c2nc(CSCC(=O)N3CCN(C)CC3)c(C)o2)cc1OC | 11.7
O=C(NC1CCCC1)C1CCCN(S(=O)(=O)c2cnc[nH]2)C1 (stereo not shown) | 15.3
COC(=O)c1ccc2nc(NC(=O)C3CC3)sc2c1 | 14
Cc1ccc(S(=O)(=O)N2CCN(C(=O)c3ccc(COc4ccccc4)o3)CC2)cc1 | -0.773
COc1cc(/C=C2/C(=N)N3N=C(CC(=O)N4CCOCC4)SC3=NC2=O)ccc1OC(C)c1ccccc1 (stereo not shown) | 11.7
Cc1cc(OCc2cc(C(=O)N(C)CC3CCOCC3)no2)cc(C)c1Cl | -69
CN1CCCC(OC(=O)COc2ccccc2)C1.Cl (stereo not shown) | 10.4
CC(C)[C@H]1CN=C2N(C[C@H](C)NC(=O)CCC3CCCCC3)[C@H](Cc3ccc(O)cc3)CN21 | -59.7
NC(=O)c1ccc[n+](CC(=O)c2ccc(NC(=O)c3ccccc3)cc2)c1.[Br-] | 27.1
Cc1c(O)ccc2c(CN(C)Cc3ccccc3)cc(=O)oc12 | 10.2
O=C(NNC(=S)NC(=O)c1ccccc1)c1cccc([N+](=O)[O-])c1 | 22.8
Cc1nn(C)c(C)c1CNC(=O)Nc1ccc2c(c1)OCO2 | 12
CN1CC=C(/C=C/c2ccc(-c3ccccc3)cc2)CC1.Cl | -50.1
COc1ccccc1NC(=O)CC1CCCC1 | 15.4
O=C(COc1cc(Cl)ccc1Cl)Nc1ccc2[nH]c(=O)[nH]c2c1 | 12.8
Cc1ccc(N2CCN(CCCN3C(=O)C4CCCN4C3=O)CC2)cc1.Cl (stereo not shown) | -7.45
COC(=O)c1ccc(N2CCOCC2)c(NC(=O)c2ccc(Br)o2)c1 | 7.34
CS(=O)(=O)N1CCC(C(=O)c2cccc(Cl)c2)CC1 | -0.907
